Compound activity deposited in PubChem BioAssay by National Center for Advancing Translational Sciences (NCATS).
Sampled rows, rich in hits. Any-hit rate of the full collection: about 1.7%.
GLP1R inv ag: inverse agonists of human GLP-1 receptor | P43220 | HEK293 GLP-1R CRE-luciferase, luminescence, 24 h; GLP-1R form is constitutively active | Potency, µM (doses to about 38.3 µM), for the others: at the top dose activity change, negative = inhibition, most hits filed as inhibitors | 410,000 tested, 1.6% active; also: % is scaled to controls: 0 for no effect and ±100 for the full control effect; nearly all actives have a fitted effect of over 55% in size
Target sequence (P43220 whole entry, looked up): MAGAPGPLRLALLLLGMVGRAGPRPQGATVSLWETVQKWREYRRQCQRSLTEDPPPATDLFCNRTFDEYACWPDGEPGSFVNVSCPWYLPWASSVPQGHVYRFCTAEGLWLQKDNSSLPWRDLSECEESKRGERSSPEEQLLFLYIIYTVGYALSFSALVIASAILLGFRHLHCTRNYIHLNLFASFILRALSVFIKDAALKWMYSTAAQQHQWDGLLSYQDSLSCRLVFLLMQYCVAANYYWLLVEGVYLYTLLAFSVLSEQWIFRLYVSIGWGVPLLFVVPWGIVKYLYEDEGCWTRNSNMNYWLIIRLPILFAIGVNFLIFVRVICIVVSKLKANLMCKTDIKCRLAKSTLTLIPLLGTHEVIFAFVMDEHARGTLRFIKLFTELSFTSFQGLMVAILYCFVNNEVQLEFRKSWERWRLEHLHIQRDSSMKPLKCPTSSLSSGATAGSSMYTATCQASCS
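Seeding at 200 cells/uL, 12 h culture, 24 hr compound treatment, then luciferase reagent and a luminescence read; cells are HEK293 stably expressing a constitutively active GLP-1R plus cAMP-responsive luciferase.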
HEK293 tox: cytotoxicity in counter-screen for GLP-1R inverse agonists. 410,000 tested, 0.13% active. HEK293 cAMP-luciferase reporter cells, luminescence, 24 h. Potency, µM (doses to about 38.3 µM), for the others: top-dose activity change, negative = inhibition, hits mostly inhibitors;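 also: loss of luciferase light is scored as toxicity; % is scaled to controls: 0 for no effect and ±100 for the full control effect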
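Luminescence readout: signal drop marks cytotoxicity. Plated cells grew 12 h at 37 °C, 5% CO2, received 23 nL compound for 24 h, then got luciferase reagent, read after 12 min at RT.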
PTHR1 ag: activates the human parathyroid hormone receptor PTHR1 | Q03431 | HEK293 GP2 PTHR1 cells, GloSensor cAMP luminescence, 1 h | Potency, µM (titrated, usually from 115 µM), for inactives: at the highest dose activation, usual class: activators | 410,000 tested, 0.075% active | AID 743266; also: nearly all actives have a fitted effect of over 55% in size
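HEK-293-derived GP2 cells expressing PTHR1 and a GloSensor cAMP reporter, 3,000/well, plated overnight, given luciferin plus IBMX (each 0.5 mM as added) for 1 h at 37 °C, then compound for 1 h at 37 °C. Luminescence was read after 15 min at room temperature.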
GLP-1R agonist: GLP-1 receptor (human) agonism | 380,000 tested, 0.007% active | P43220 | HEK293 GLP-1R CRE-luciferase, luminescence, 4-6 h; cells express a hypersensitive GLP-1R form | Potency, µM (titrated, usually from 45.6 µM), for the others: at the highest dose activation, most hits filed as activators; also: % of control where 0% means no effect
An asterisk follows results filed as active; i = inactive; ? = inconclusive; . = no result given; [ ] = dose if it differs, or a comment. Calls follow the shape of the dose curve; as a rule, active = well fitted curve in the direction sought with a large enough effect; inconclusive = small, poorly fitted or top-dose-only effect, or another doubt; inactive = no such curve, though single readings can be large; an effect the other way counts as inactive or inconclusive. Potency is read from the fitted curve at half-maximal effect.

SMILES	GLP1R inv ag	HEK293 tox	PTHR1 ag	GLP-1R agonist
Cc1cccc(N(C(=O)c2nsc(Cl)c2Cl)C(C(=O)NC2CCCC2)c2ccc(O)cc2)c1C (configuration not stated)	8.9µM*	-21%	i	-12%
CCCc1c(C(=O)N/N=C/c2c[nH]c3ccccc23)nnn1-c1nonc1N	?	-9%	-29%	-6%
CC(C)(C)c1cc(C(=O)NNc2ccc(OC(F)(F)F)cc2)n(Cc2ccccc2)n1	2.2µM*	6%	-15%	4%
CC1CCC(NC(=O)CCc2cn(Cc3ccccc3Cl)c3ccccc23)CC1 (configuration not stated)	-25%	-5%	-18%	.
Cc1ccc(-n2c3c(c(=O)[nH]c2=O)C(NC(=O)c2ccccc2C)(C(F)(F)F)C(=O)N3)cc1 (configuration not stated)	14%	2%	-12%	.
CSc1ccc(NC(=O)C2CCN(c3ncccn3)CC2)cc1	18%	3%	i	.
COc1ccc(OCC(O)CNCCOc2ccccc2OC)c(C(C)(C)C)c1 (configuration not stated)	13µM*	1%	-16%	-1%
Cc1cccc(N2C(=O)CSC23C(=O)N(CC(=O)NCc2ccccc2Cl)c2ccccc23)c1 (configuration not stated)	10µM*	2%	-14%	2%
CCN(CC)CCCNC(=O)CCC(=O)Nc1ccc2nc(N3CCCCC3)cc(C)c2c1	?	-13%	i	20%
Cc1nn(Cc2c(F)c(F)c(F)c(F)c2F)c(C)c1NC(=O)c1ccc(COc2ccc(Cl)cc2Cl)o1	5µM*	-15%	-1%	1%
CC(C)Cc1nc(SCC(=O)N2CCOCC2)c2c(=O)n(C)c(=O)n(C)c2n1	28%	-2%	-11%	-4%
CC1C/C(=N\NC(=O)c2cccnc2)CC(C)(C)C1 (configuration not stated)	5%	0%	-25%	-14%
Cc1ccc2nc(CN3CCN(S(=O)(=O)c4ccc(C(C)C)cc4)CC3)oc2c1	?	1%	-32%	.
COc1cc(C(=O)Oc2ccccc2/C=N/NC(=O)c2ccc(Cl)cc2)cc(OC)c1OC	2.8µM*	-26%	i	1%
O=C(CSc1nc2c([nH]c3ccccc32)c(=O)n1-c1ccccc1)Nc1ccc2c(c1)OCCO2	17%	-13%	i	.
COc1ccc(-c2nc3sc(CCNC(=O)C(=O)Nc4c(C)cccc4C)c(C)n3n2)cc1	-1%	-11%	-9%	.
Cc1nnc(NC(=O)CSc2nccn2-c2cccc(Cl)c2)s1	-16%	1%	-34%	.
CCN(CC)CCOC(=O)c1ccc(NC(=O)c2nn(-c3ccc(C)cc3)c(=O)c3c2c2ccccc2n3C)cc1	0%	0%	i	.
CCN(CC)CC#CCOC(c1ccccc1)c1ccccc1	5.6µM*	-27%	i	11%
Clc1ccccc1C1=Nn2c(nnc2-c2ccncc2)SC1	1.1µM*	0%	-5%	-10%
COc1ccc(CN(C)CC2CCCN(CCc3ccc(F)cc3)C2)cc1OC (configuration not stated)	11µM*	-20%	-24%	4%
O=C(c1cc2c(s1)CCCC2)N1CCN(S(=O)(=O)c2ccccc2C(F)(F)F)CC1	10µM*	-9%	-31%	7%
COc1ccc(OCCSc2nnc(CCNC(=O)c3ccc(OC)cc3)n2C)cc1	7%	1%	-16%	4%
Cc1[nH]c2ccccc2c1C1=NNC(=Nc2ccc(F)cc2)SC1	11µM*	?	-13%	-2%
CC(C)CCNC(=O)CSc1nc2ccccc2nc1Cc1ccccc1	?	3%	-2%	.
SMILES	GLP1R inv ag	HEK293 tox	PTHR1 ag	GLP-1R agonist
CC(=C/c1ccccc1)/C=N/NC(=O)c1nnn(-c2nonc2N)c1CN1CCC(C)CC1	4µM*	-23%	-3%	15%
CCNC(=O)c1ccc2c(c1)nc1n2CCCCC1	-8%	-7%	-3%	.
COc1cc(CCc2ccccc2)c(C(=O)O)c(O)c1C/C=C(/C)CCC=C(C)C	?	?	-27%	1%
Cc1nnc(SCc2ccc(Cl)cc2)c2cc3occc3n12	15%	0%	-42%	.
CCOc1ccc(NC(=O)c2cc(=O)c3ccc(C)c(C)c3o2)cc1	8%	-4%	i	.
CCc1ccc(S(=O)(=O)c2nnn3c2nc(Nc2ccc(NC(C)=O)cc2)c2sccc23)cc1	10%	4%	-14%	.
COc1cccc(CN2CCN(Cc3cccc(Oc4ccccc4)c3)CC2)c1OC	6.3µM*	?	-35%	-2%
Cc1ccc(SCc2nc(-c3ccc(C(=O)NCC(C)c4ccccc4)cc3)oc2C)cc1 (configuration not stated)	4.5µM*	0%	i	.
CN(C)S(=O)(=O)N(CC(=O)NCCSCc1ccc(Cl)cc1)c1ccccc1	8.9µM*	5%	-21%	15%
CCN(CC)CCCNC(=O)c1ccc2c(Cl)c3c(nc2c1)CCCC3	4.5µM*	?	8%	7%
COc1cc(NC(=O)CN2C(=O)C(c3ccc(C)cc3)=NC23CCCCC3)cc(OC)c1	10µM*	-16%	-2%	.
COc1ccc(OC)c(NC(=O)Cn2cnc3onc(-c4ccc(Cl)cc4)c3c2=O)c1	?	?	-25%	.
CN(C)Cc1ccccc1C(O)(c1ccccc1)c1ccccc1	?	-6%	-5%	2%
COc1ccc(-c2oc(NC(=O)CSc3nncn3C)c(C#N)c2-c2ccc(OC)cc2)cc1	1.6µM*	-36%	-32%	-8%
CC(C(=O)Nc1cccc([N+](=O)[O-])c1)N1CCN(C/C=C/c2ccccc2)CC1 (configuration not stated)	10µM*	-28%	-19%	11%
Cc1cc(Nc2cccc(Cl)c2)nc2ccc(NC(=O)c3cccc(N(C)C)c3)cc12	5.6µM*	-19%	i	-3%
COc1ccc(S(=O)(=O)N2c3cc(C)ccc3OCC2C(C)(C)C)cc1 (configuration not stated)	5µM*	-22%	-29%	-1%
O=C(Cc1cn(Cc2cccc(Cl)c2)c2ccccc12)N1CCCCCC1	10µM*	0%	-32%	1%
CCCCCc1nc2sc3c(c2c(=O)n1NC(=O)c1ccc([N+](=O)[O-])cc1)CC(C)(C)OC3	10µM*	-10%	-27%	1%
O=C(c1cc(-c2ccccc2)nc2ccccc12)N1CCc2ccccc2C1	11µM*	-19%	i	-12%
Cc1ccc(C2=NNC(c3ccc(Cl)cc3)=Nc3ccccc32)o1	7.9µM*	-26%	-19%	4%
O=C(CC1(O)C(=O)N(CCc2ccccc2)c2ccc(Br)cc21)c1ccccc1 (configuration not stated)	?	-7%	i	2%
